Inconclusive results are not listed. Activity calls are given as the source filed them. The call rests on the fitted dose curve; in most records, active means well fitted cell-killing curve with a large enough effect in the repeat runs; inconclusive means weak or mixed curves, or effect the other way; inactive means flat fitted curve, though single readings scatter.
Assay: qHTS assay to identify small molecule antagonists of the estrogen related receptor signaling pathway with the pleiotropic PPARgamma coactivator (PGC) cell viability counter screen (AID 1224822)
Details: ERR/PGC reporter cell line viability counter screen; series mostly up to 46.1 µM; viability change, negative = cytotoxic: at the top concentration
From the text: National Center for Advancing Translational Sciences [NCATS]
NIH Chemical Genomics Center [NCGC]
U.S. Environmental Protection Agency [EPA]
National Institutes of Environmental Health Sciences [NIEHS]
National Toxicology Program [NTP]
U.S. Food and Drug Administration [FDA]
Estrogen related receptors (ERRs), the first orphan nuclear receptors discovered, play an important role in the control of cellular energy metabolism. ERRs are required for high-energy production in response to the environmental challenges. The pleiotropic PPARgamma coactivator (PGC) is a major partner of ERR and a key regulator in energy homeostasis. Together they have been implicated in the etiology of metabolic disorders such as Type 2 diabetes and metabolic syndrome. ERR-alpha was also identified as an adverse marker for breast cancer progression; ERR-alpha-positive tumors have a poor prognosis. To screen and to identify environmental compounds that perturb the ERR and PGC/ERR signaling pathways could provide valuable information for potential therapeutic or preventive measures in the treatment of metabolic disease. To differentiate true PGC/ERR antagonists or agonist from cytotoxic substances, the assay is multiplexed with cell viability assay.
Tox21 Assay Protocol Summary:
The PGC/ERR cells were dispensed at 2,000 cells/5 ul/well in 1536-well white plates using a Multidrop dispenser. After the assay plates were incubated at a 37 C/5% CO2 incubator for 6 hours, 23 nL of compounds dissolved in DMSO, positive and negative controls or DMSO only was transferred to the assay plate by a pin tool. The plates were incubated at 37 C for 17.5 hours. 1 ul/well of CellTiter-Fluor reagent was added into the assay plates using a Flying Reagent Dispenser. After 30 min incubation at 37 C/5% CO2, the fluorescence intensity in the plates was measured using a ViewLux plate reader.
On the % scale 0 is the no-effect control and ±100 the full control effect.

Q: Which “viability change, negative = cytotoxic” value does the source give for C[C@]12C[C@H](O)[C@H]3[C@@H](CCC4=CC(=O)CC[C@@]43C)[C@@H]1CC[C@@H]2C(=O)CO here?
A: 6.74% (inactive)

Q: For C[C@]12CC[C@@H]3c4ccc(O)cc4C[C@@H](CCCCCCCCCS(=O)CCCC(F)(F)C(F)(F)F)[C@H]3[C@@H]1CC[C@@H]2O (stereo partly drawn), which “viability change, negative = cytotoxic” value is on record?
A: -5.89% (inactive)

Q: Which “viability change, negative = cytotoxic” value does the source give for CCN(CC)CCOC(=O)c1ccc(N)cc1 here?
A: 3.45% (inactive)

Q: For CC1=C(/C=C/C(C)=C/C=C/C(C)=C/C(=O)O)C(C)(C)CCC1, which “viability change, negative = cytotoxic” value is on record?
A: -5.44% (inactive)

Q: Which “viability change, negative = cytotoxic” value does the source give for COc1ccccc1O here?
A: 4.92% [at 92.2 µM] (inactive)

Q: Which “viability change, negative = cytotoxic” value does the source give for CN/C(=C\[N+](=O)[O-])NCCSCc1ccc(CN(C)C)o1 here?
A: 3.17% (inactive)

Q: For COc1cc2c(c(OC)c1OC)-c1ccc(OC)c(=O)cc1[C@@H](NC(C)=O)CC2, which “viability change, negative = cytotoxic” value is on record?
A: -10.3% (inactive)

Q: Which “viability change, negative = cytotoxic” value does the source give for CC(=O)Oc1ccccc1C(=O)O here?
A: 11.8% (inactive)

Q: For NC(=O)N/N=C/c1ccc([N+](=O)[O-])o1, which “viability change, negative = cytotoxic” value is on record?
A: -5.73% [at 92.2 µM] (inactive)

Q: With O=c1c(-c2ccc(O)cc2)coc2cc(O)cc(O)c12 as the compound, how does the “viability change, negative = cytotoxic” value read?
A: -10.7% (inactive)

Q: Which “viability change, negative = cytotoxic” value does the source give for CC(C)(C)NCC(O)c1ccc(O)c(CO)c1 (stereo not drawn) here?
A: -1.57% (inactive)

Q: For CC(C)Cc1ccc(C(C)C(=O)O)cc1 (stereo not drawn), which “viability change, negative = cytotoxic” value is on record?
A: 9.36% (inactive)

Q: For O=C(O)Cc1cccc2ccccc12, which “viability change, negative = cytotoxic” value is on record?
A: -3.67% [at 92.2 µM] (inactive)

Q: Which “viability change, negative = cytotoxic” value does the source give for NC(=O)OCC(COC(N)=O)c1ccccc1 here?
A: 3.15% (inactive)

Q: For Cc1cnc(NC(=O)C2=C(O)c3ccccc3S(=O)(=O)N2C)s1, which “viability change, negative = cytotoxic” value is on record?
A: -4.85% (inactive)

Q: For Cn1cnc2c1c(=O)[nH]c(=O)n2C, which “viability change, negative = cytotoxic” value is on record?
A: 3.1% (inactive)

Q: Which “viability change, negative = cytotoxic” value does the source give for N[C@@H](Cc1c[nH]c2ccccc12)C(=O)O here?
A: 16.9% (inactive)

Q: For C[C@]12CC[C@@H]3c4ccc(O)cc4CC[C@H]3[C@@H]1CCC2=O, which “viability change, negative = cytotoxic” value is on record?
A: 7% (inactive)

Q: With N[C@@H](Cc1c[nH]c2ccc(O)cc12)C(=O)O as the compound, how does the “viability change, negative = cytotoxic” value read?
A: 6.32% (inactive)

Q: For CC(=O)c1ccc(S(=O)(=O)NC(=O)NC2CCCCC2)cc1, which “viability change, negative = cytotoxic” value is on record?
A: 9.2% (inactive)

Q: For NC(=O)N1c2ccccc2C=Cc2ccccc21, which “viability change, negative = cytotoxic” value is on record?
A: 7.83% (inactive)

Q: Which “viability change, negative = cytotoxic” value does the source give for NC(=O)NO here?
A: 9.1% (inactive)

Q: With CCOC(=O)C(C)(C)Oc1ccc(Cl)cc1 as the compound, how does the “viability change, negative = cytotoxic” value read?
A: 8.64% (inactive)
